The results in this text go back to PubChem BioAssay (EPA / NIEHS).

The source made the active and inactive calls. The calls were made as follows: active = hit-call score of the fitted dose curve at least 0.9, where 1 is the maximum; inactive = score below 0.9.

Hepatocyte nuclear factor 6 (Homo sapiens), sequence (Q9UBC0 whole entry, looked up): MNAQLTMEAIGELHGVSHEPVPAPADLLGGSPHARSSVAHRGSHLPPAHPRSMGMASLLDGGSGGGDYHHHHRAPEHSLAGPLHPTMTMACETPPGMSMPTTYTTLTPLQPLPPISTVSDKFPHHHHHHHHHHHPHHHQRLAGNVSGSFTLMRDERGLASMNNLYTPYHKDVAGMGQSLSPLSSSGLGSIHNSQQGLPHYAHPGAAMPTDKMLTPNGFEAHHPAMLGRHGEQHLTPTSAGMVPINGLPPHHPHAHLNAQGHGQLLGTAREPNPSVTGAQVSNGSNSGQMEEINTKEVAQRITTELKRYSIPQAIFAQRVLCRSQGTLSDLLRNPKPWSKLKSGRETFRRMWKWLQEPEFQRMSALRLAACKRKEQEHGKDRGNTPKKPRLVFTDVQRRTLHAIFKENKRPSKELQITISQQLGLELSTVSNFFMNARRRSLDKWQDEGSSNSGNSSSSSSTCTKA

The target in the assay is Hepatocyte nuclear factor 6 (Homo sapiens) (UniProt Q9UBC0). In words: ATG_HNF6_CIS: Attagene CIS-FACTORIAL HepG2 Assay for human Hepatocyte Nuclear Factor 6 (HNF6) (AID 2282952). The settings on record: HepG2 Attagene cis-factorial HNF6 reporter transcription; actives raise or lower the signal. How it is done:
ATG_CIS is a cell-based, multiplexed-readout assay that uses HepG2, a human liver cell line, with measurements taken at 24 hours after chemical dosing in a 24-well plate.ATG_HNF6_CIS is one of 52 assay component(s) measured or calculated from the ATG_CIS assay. It is designed to make measurements of mRNA induction, a form of inducible reporter, as detected with fluorescence intensity signals by Reverse transcription polymerase chain reaction (RT-PCR) and Capillary electrophoresis technology.Data from the assay component ATG_HNF6_CIS was analyzed into 1 assay endpoint. This assay endpoint, ATG_HNF6_CIS, was analyzed with bidirectional fitting relative to DMSO as the negative control and baseline of activity. Using a type of inducible reporter, measures of mRNA for gain or loss-of-signal activity can be used to understand the reporter gene at the transcription factor-level as they relate to the gene ONECUT1. Furthermore, this assay endpoint can be referred to as a primary readout, because this assay has produced multiple assay endpoints where this one serves a reporter gene function. To generalize the intended target to other relatable targets, this assay endpoint is annotated to the dna binding intended target family, where the subfamily is homeobox protein.
Human liver HepG2 cells are transiently transfected with multiple reporter transcription units (MRTUs) in 6-well plates using FuGene 6 reagent (Roche; 3 ml FuGene/1 mg DNA). The MRTU constructs are regulated by a cis-regulating element (promoter). […] A major difference between the CIS and TRANS system is that in CIS activities of endogenous TFs are measured, whereas the TRANS assay evaluates changes in activities of exogenous, chimeric NR-Gal4 proteins. […] At the end of 24 hour incubation, total RNA was isolated using TriZol reagent (Invitrogen). The isolated RNA is then reverse-transcribed using oligo(dT) primer and Mo-MLV reverse transcriptase (Invitrogen) with DNAse I (Ambion) treatment for 30 min. The one-tenth of the produced cDNA was amplified by PCR using Taq DNA polymerase (Invitrogen) and two reporter sequence-specific primers. The PCR products were fluorescently labeled by primer extension with 6-arboxyfluorescein (6-FAM) 5'-labeled reporter sequence-specific primer (2 min at 95 C, 20 s at 68 C and 10 min at 72 C) and these products were digested with 5U of HpaI (New England Biolabs) for 2h at 37 C. The fragments were purified using Qiaquick PCR columns (Qiagen), analyzed on an ABI 3130xL genetic analyzer (Applied Biosystems) with peak positions identified by using a set of X-rhodamine (ROX)-labeled MapMarker1000 molecular weight standards (BioVentures). The raw capillary electrophoresis data was processed using Attagraph software (Attagene).
As to `CCOc1ccc2c(c1)C(C)=CC(C)(C)N2`, the result was inactive.
As for `NCC1(Cc2noc(=O)[nH]2)CCCCC1`, the call was inactive.
As to `OC[C@@H](O)[C@@H](O)[C@H](O)[C@H](O)CO`, the call was inactive.
The same measure, in the same setting: to `CCCCCCCCCCO` belongs “inactive”; to `Cc1ccccc1Cl`, “inactive”.
On to `CC(=O)OCCOCCOCCOC(C)=O`, for which the compound was called inactive.
Take `C1CCC(SSC2CCCCC2)CC1`: the call was inactive.
The same measure, in the same setting: with `NS(=O)(=O)c1cc2c(cc1Cl)NCNS2(=O)=O` the entry was “inactive”.
The same measure, in the same setting: with `Cc1ccc(Cl)cc1` the entry was “inactive”.
Same read-out and setting: with `FC(F)(F)C(F)(F)C(F)(F)C(F)(F)C(F)(F)C(F)(F)CCI` the entry was “inactive”; with `Nc1ccc2c(c1)C(=O)c1ccccc1C2=O`, “inactive”; with `Cc1ccc(N(C)C)cc1`, “inactive”.
Turning to `CNCc1cc(F)ccc1Oc1ccc(Cl)c(Cl)c1`, the compound was called inactive.
Regarding `CN1CCN(Cc2cc(-c3ccc4[nH]c(=O)oc4c3)co2)[C@@H](c2ccc(F)cc2)C1`, the compound was called inactive.
`CCNc1cccc(C)c1`: the compound was classed as inactive.
Still for that read-out and setting: with `O=c1[nH]cc(F)c(=O)[nH]1` the entry was “inactive”; with `C[C@]12C=CC(=O)C=C1CC[C@@H]1[C@@H]2C(=O)C[C@@]2(C)[C@H]1CC[C@]2(O)C(=O)CO`, “inactive”; with `Cc1ccc(C)c(O)c1C`, “inactive”.
The same measure, in the same setting: with `Cc1c(C(=O)O)c(O)cc2c1C(=O)c1c(O)c([C@@H]3O[C@H](CO)[C@@H](O)[C@H](O)[C@H]3O)c(O)c(O)c1C2=O` the entry was “inactive”.
On to `CCCCCCCCCCCC(=O)OC`, for which the call was inactive.
Still for that read-out and setting: to `C=CCOC(=O)c1ccccc1C(=O)OCC=C` belongs “inactive”; to `CCCCCCCC=O`, “inactive”.
Regarding `CNC(=O)[C@H]1O[C@@H](n2cnc3c(NCc4cc(Cl)ccc4OCc4cc(C)no4)ncnc32)[C@H](O)[C@@H]1N`, the call was inactive.
On the same count and under the same terms, to `CN1CCCC1=O` belongs “inactive”; to `CN[C@H]1CC[C@@H](c2ccc(Cl)c(Cl)c2)c2ccc(S(N)(=O)=O)cc21`, “inactive”.
Regarding `Cc1cccc(C)c1O`, the compound was classed as inactive.
Take `COc1cc(C=O)ccc1O`: the call was inactive.
One may read the AC50 as the concentration giving half of the maximal activity seen. For the compound `CC1=C(/C=C/C(C)=C/C=C/C(C)=C/CO)C(C)(C)CCC1`, the AC50 is 158 µM (active).
`Oc1ccc2c(c1)OC[C@@H](N1CCC(O)(c3ccc(F)cc3)CC1)[C@H]2O`: the call was inactive.
`O=c1c(O)c(-c2ccc(O)c(O)c2)oc2cc(O)cc(O)c12`: the compound was classed as inactive.
For the compound `O=C(OCCCCCOC(=O)c1ccccc1)c1ccccc1`, the compound was classed as inactive.
Same read-out and setting: to `CCCCCCCCCCCCCO` belongs “inactive”; to `COCCOCCOC`, “inactive”; to `Cc1cc(NC(=O)C(=O)O)cc(C)c1Oc1ccc(O)c2c1CCC2`, “inactive”.
On to `Cc1cccc(Nc2cc(Cl)nc(SCC(=O)O)n2)c1C`, for which the compound was classed as inactive.
On to `CC(C)(C)c1cc(O)c(C(C)(C)C)cc1O`, for which the compound was classed as inactive.
Same read-out and setting: with `COc1ccc(S(=O)(=O)N2C(=O)[C@@](c3ccccc3OC)(N3C[C@H](O)C[C@H]3C(=O)N(C)C)c3cc(Cl)ccc32)c(OC)c1` the entry was “inactive”.
On the same count and under the same terms, to `C=CCc1ccc(O)c(OC)c1` belongs “inactive”; to `CCCCCCOCCO`, “inactive”.
For `CC(=O)OC/C=C(\C)CCC=C(C)C`, the result was inactive.
